In this experiment the test system is Trichoderma virens ATCC 9645. Briefly: growth yield (OD600) with compound + IPBC relative to untreated control; higher = less growth inhibition. The settings on record: compound concentration: 100 uM, IPBC concentration: 200 ng/ml. In short, it runs like this:
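Growth appears as means of duplicate screens, relative to the control containing neither agent. To obtain it, OD600 was read on a BioTek EL800 at 40 h and 72 h. The cultures were 100 μl aliquots in 96-well plates at 30 °C, holding Trichoderma virens ATCC 9645 spores at 15,000 spores ml^−1 in potato dextrose broth, library compounds at 100 μM final, and, in some wells, a biocide at 200 ng ml^−1.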

Where a name gives a salt, the structure may show the parent alone. ± gives the standard error. In all, about 1,300 compounds went through this assay and about 130 (10%) showed an effect of 50% or more. This excerpt belongs to a sample that is enriched for strong results.

As to `COc1ccc(CN(CCN(C)C)c2ccccn2)cc1` [Pyrilamine maleate] + CCCCNC(=O)OCC#CI [3-iodo-2-propynyl butylcarbamate (IPBC)], the growth yield is, setting by setting: (40 h) 82.8 ± 4.6%; (72 h) 92.4 ± 4.9%.
On to `CN(C)CCN(Cc1ccc(Cl)cc1)c1ccccn1` [Chloropyramine hydrochloride] + CCCCNC(=O)OCC#CI [3-iodo-2-propynyl butylcarbamate (IPBC)], for which the growth yield is 76.1 ± 1.1% (40 h) and 92.3 ± 2.3% (72 h).
In the same order, the values of `CCCCCCCCCCCCCCCC[N+](C)(C)CCN(Cc1ccc(OC)cc1)c1ncccn1` [Thonzonium bromide] + CCCCNC(=O)OCC#CI [3-iodo-2-propynyl butylcarbamate (IPBC)] are 3.34 ± 0.16% and 2.62 ± 0.1%.
With `COC(c1ccccc1)(c1ccccc1)[C@H](Oc1nc(C)cc(C)n1)C(=O)O` [Ambrisentan] + CCCCNC(=O)OCC#CI [3-iodo-2-propynyl butylcarbamate (IPBC)], the growth yield is, setting by setting: (40 h) 89.3 ± 5.7%; (72 h) 93.9 ± 3.9%.
In the same order, the values of `NC(=O)N1c2ccccc2CC(=O)c2ccccc21` [Oxcarbazepine] + CCCCNC(=O)OCC#CI [3-iodo-2-propynyl butylcarbamate (IPBC)] are 83.4 ± 2.4% and 92.9 ± 1.9%.
In the same order, the values of `CC(C)N1CCN(c2ccc(OCC3COC(Cn4cncn4)(c4ccc(Cl)cc4Cl)O3)cc2)CC1` (stereo not drawn) [Terconazole] + CCCCNC(=O)OCC#CI [3-iodo-2-propynyl butylcarbamate (IPBC)] are 69.9 ± 2.5% and 87 ± 1.3%.
As to `CC[C@@H]([C@H](C)O)n1ncn(-c2ccc(N3CCN(c4ccc(OC[C@@H]5CO[C@@](Cn6cncn6)(c6ccc(F)cc6F)C5)cc4)CC3)cc2)c1=O` [Posaconazole] + CCCCNC(=O)OCC#CI [3-iodo-2-propynyl butylcarbamate (IPBC)], the growth yield is, setting by setting: (40 h) 3.97 ± 1.4%; (72 h) 3.78 ± 1.7%.
In the case of `CCC(C)n1ncn(-c2ccc(N3CCN(c4ccc(OCC5COC(Cn6cncn6)(c6ccc(Cl)cc6Cl)O5)cc4)CC3)cc2)c1=O` (stereo not drawn) [Itraconazole] + CCCCNC(=O)OCC#CI [3-iodo-2-propynyl butylcarbamate (IPBC)], the growth yield runs as follows: (40 h) 14.3 ± 1.9%; (72 h) 11.3 ± 1.7%.
The corresponding values for `CC(=O)N1CCN(c2ccc(OCC3COC(Cn4ccnc4)(c4ccc(Cl)cc4Cl)O3)cc2)CC1` (stereo not drawn) [Ketoconazole] + CCCCNC(=O)OCC#CI [3-iodo-2-propynyl butylcarbamate (IPBC)] are 3.34 ± 0.48% and 2.52 ± 0.42%.
The corresponding values for `C[N+]1([O-])[C@@H]2C[C@@H](OC(=O)[C@H](CO)c3ccccc3)C[C@H]1[C@@H]1O[C@@H]12` (stereo partly drawn) [Scopolamin-N-oxide hydrobromide] + CCCCNC(=O)OCC#CI [3-iodo-2-propynyl butylcarbamate (IPBC)] are 103 ± 2.2% and 102 ± 1.1%.
With `CC(C)c1cccc(C(C)C)c1O` [Propofol] + CCCCNC(=O)OCC#CI [3-iodo-2-propynyl butylcarbamate (IPBC)], the growth yield (40 h) turned out to be 101 ± 2.9% and the growth yield (72 h) worked out at 98.4 ± 1.3%.
The corresponding values for `CO[C@@]1(NC(=O)C2SC(=C(C(N)=O)C(=O)O)S2)C(=O)N2C(C(=O)O)=C(CSc3nnnn3C)CS[C@@H]21` (stereo partly drawn) [Cefotetan] + CCCCNC(=O)OCC#CI [3-iodo-2-propynyl butylcarbamate (IPBC)] are 94.8 ± 2.4% and 96.5 ± 1.9%.
In the same order, the values of `NS(=O)(=O)c1cc2c(cc1C(F)(F)F)NCNS2(=O)=O` [Hydroflumethiazide] + CCCCNC(=O)OCC#CI [3-iodo-2-propynyl butylcarbamate (IPBC)] are 89.1 ± 1.1% and 92.4 ± 0.73%.
The corresponding values for `C[C@]12Cc3c[nH]nc3C[C@@H]1CC[C@@H]1[C@@H]2CC[C@@]2(C)[C@H]1CC[C@]2(C)O` [Stanozolol] + CCCCNC(=O)OCC#CI [3-iodo-2-propynyl butylcarbamate (IPBC)] are 91.02 ± 0.16% and 95.9%.
Take `CCN1CC(CCN2CCOCC2)C(c2ccccc2)(c2ccccc2)C1=O` (stereo not drawn) [Doxapram hydrochloride] + CCCCNC(=O)OCC#CI [3-iodo-2-propynyl butylcarbamate (IPBC)]: the growth yield is, setting by setting: (40 h) 88.6 ± 1.3%; (72 h) 91.14 ± 0.32%.
The corresponding values for `CN(C)CCCSC(=N)N` [Dimaprit dihydrochloride] + CCCCNC(=O)OCC#CI [3-iodo-2-propynyl butylcarbamate (IPBC)] are 93.9 ± 6.5% and 95.8 ± 4.3%.
Take `Cc1ccc(-c2ncc(Cl)cc2-c2ccc(S(C)(=O)=O)cc2)cn1` [Etoricoxib] + CCCCNC(=O)OCC#CI [3-iodo-2-propynyl butylcarbamate (IPBC)]: the growth yield reads like this: (40 h) 88.79 ± 0.48%; (72 h) 91.14 ± 0.73%.
Turning to `CN[C@@H]1C[C@@H](c2ccc(Cl)c(Cl)c2)c2ccccc21` [Indatraline hydrochloride] + CCCCNC(=O)OCC#CI [3-iodo-2-propynyl butylcarbamate (IPBC)], the growth yield by setting is: (40 h) 29.4 ± 4.9%; (72 h) 79.5 ± 1.7%.
The corresponding values for `CN[C@H]1CC[C@@H](c2ccc(Cl)c(Cl)c2)c2ccccc21` [Sertraline] + CCCCNC(=O)OCC#CI [3-iodo-2-propynyl butylcarbamate (IPBC)] are 30.8 ± 4.1% and 82.5 ± 2%.
`Cc1c(N(C)CS(=O)(=O)O)c(=O)n(-c2ccccc2)n1C` [Dipyrone] + CCCCNC(=O)OCC#CI [3-iodo-2-propynyl butylcarbamate (IPBC)]: the growth yield by setting is: (40 h) 92.4 ± 6.7%; (72 h) 87.9 ± 5.2%.
The corresponding values for `COc1ccnc(C[S+]([O-])c2nc3cc(OC(F)F)ccc3[nH]2)c1OC` (stereo not drawn) [Pantoprazole sodium] + CCCCNC(=O)OCC#CI [3-iodo-2-propynyl butylcarbamate (IPBC)] are 73.5 ± 2.4% and 98.9 ± 0.94%.
Turning to `C#C[C@]1(O)CC[C@H]2[C@@H]3CCc4cc(OC)ccc4[C@H]3CC[C@@]21C` [Ethynylestradiol 3-methyl ether] + CCCCNC(=O)OCC#CI [3-iodo-2-propynyl butylcarbamate (IPBC)], the growth yield is 87 ± 16% (40 h) and 88.9 ± 12% (72 h).
In the same order, the values of `CO[C@@]1(NC(=O)C(C(=O)O)c2ccc(O)cc2)C(=O)N2C(C(=O)O)=C(CSc3nnnn3C)CO[C@@H]21` (stereo partly drawn) [Moxalactam disodium salt] + CCCCNC(=O)OCC#CI [3-iodo-2-propynyl butylcarbamate (IPBC)] are 97.1 ± 14% and 96 ± 7.7%.
In the same order, the values of `CCn1cc(C(=O)O)c(=O)c2cc(F)c(N3CCNCC3)nc21` [Enoxacin] + CCCCNC(=O)OCC#CI [3-iodo-2-propynyl butylcarbamate (IPBC)] are 83.9 ± 1.6% and 87 ± 1.5%.

The values above are taken from the supplement of paper PMC8007513.
